# In PubChem BioAssay (EPA / NIEHS):
# The source made the active and inactive calls. Rule for the calls: active = hit-call score of the fitted dose curve at least 0.9, where 1 is the maximum; inactive = score below 0.9.
# Columns and labels:
# Details in all cases: mRNA level, 48 h; actives raise or lower the signal
# [1] = read-out: 3-Hydroxy-3-Methylglutaryl-CoA Synthase 2 (HMGCS2), HMGCS2 (gene 3158); assay: LTEA_HepaRG_HMGCS2: Life Technologies and Expression Analysis (LTEA) Assay for 3-Hydroxy-3-Methylglutaryl-CoA Synthase 2 (HMGCS2) using HepaRG (AID 2283504)
# Method in brief: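 qRT-PCR read-out of HMGCS2 transcript, normalised to three housekeeping genes, in HepaRG cells after 48 h chemical exposure. Eight-point curves from 100 uM, half-log dilutions, 0.5% DMSO vehicle; gain or loss fitted relative to DMSO baseline.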
# HGF (gene 3082) = assay: LTEA_HepaRG_HGF: Life Technologies and Expression Analysis (LTEA) Assay for Hepatocyte Growth Facto (HGF) using HepaRG (AID 2283505)
# Method in brief: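 HepaRG, 48 h dosing, 8-pt half-log series from 100 uM in 0.5% DMSO, duplicates. Readout: TaqMan qRT-PCR of HGF mRNA, housekeeping-normalized; bidirectional curve fit vs DMSO baseline.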
# [2] = read-out: Insulin Like Growth Factor 1 (IGF1), IGF1 (gene 3479); assay: LTEA_HepaRG_IGF1: Life Technologies and Expression Analysis (LTEA) Assay for Insulin Like Growth Factor 1 (IGF1) using HepaRG (AID 2283506)
# Method in brief: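 Cells are thawed, plated and cultured 48 h, then exposed in duplicate to chemical (highest 100 uM, half-log steps, 0.5% DMSO) for another 48 h. Total RNA is analysed by Fluidigm qRT-PCR for IGF1 expression relative to vehicle.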
# [3] = read-out: Intercellular Adhesion Molecule 1 (ICAM1), ICAM1 (gene 3383); assay: LTEA_HepaRG_ICAM1: Life Technologies and Expression Analysis (LTEA) Assay for Intercellular Adhesion Molecule 1 (ICAM1) using HepaRG (AID 2283507)
# Method in brief: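 HepaRG, 48 h exposure, 8-pt half-log series from 100 uM, 0.5% DMSO vehicle, duplicates. Readout: TaqMan qRT-PCR mRNA, housekeeping-normalized (ACTB/GAPDH/POLR2A). Bidirectional curve fit vs DMSO baseline.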
# [4] = read-out: Insulin-like growth factor-binding protein 1 (IGFBP1), IGFBP1 (gene 3484); assay: LTEA_HepaRG_IGFBP1: Life Technologies and Expression Analysis (LTEA) Assay for Insulin-like growth factor-binding protein 1 (IGFBP1) using HepaRG (AID 2283508)
# Method in brief: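 qRT-PCR mRNA read-out (TaqMan, Fluidigm array), normalised to three housekeeping genes; HepaRG cells, 48 h exposure, 8-pt half-log series from 100 uM, 0.5% DMSO vehicle; bidirectional curve fit vs DMSO baseline.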
# [5] = read-out: Interleukin 6 (IL6), IL6 (gene 3569); assay: LTEA_HepaRG_IL6: Life Technologies and Expression Analysis (LTEA) Assay for Interleukin 6 (IL6) using HepaRG (AID 2283509)
# Method in brief: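 Changes in IL6 mRNA, up or down relative to 0.5% DMSO controls, were derived from concentration-response curves in human HepaRG cells treated for 48 h at up to 100 uM, with ACTB, GAPDH and POLR2A as normalizers.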
# [6] = read-out: Potassium channel subfamily K member 1 (KCNK1), KCNK1 (gene 3775); assay: LTEA_HepaRG_KCNK1: Life Technologies and Expression Analysis (LTEA) Assay for Potassium channel subfamily K member 1 (KCNK1) using HepaRG (AID 2283511)
# Method in brief: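 Human HepaRG cultures receive test chemicals for 48 h in 0.5% DMSO, top concentration 100 uM with half-log dilutions. Induction or suppression of KCNK1 mRNA relative to DMSO is derived by bidirectional fitting of qRT-PCR data.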
# [7] = read-out: Keratin 19 (KRT19), KRT19 (gene 3880); assay: LTEA_HepaRG_KRT19: Life Technologies and Expression Analysis (LTEA) Assay for Keratin 19 (KRT19) using HepaRG (AID 2283512)
# Method in brief: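 HepaRG, 48 h chemical exposure, 8-pt half-log CRC from 100 uM, 0.5% DMSO vehicle, duplicates. Readout: TaqMan qRT-PCR of KRT19 mRNA, housekeeping-normalized (ACTB/GAPDH/POLR2A). Bidirectional fit vs DMSO baseline.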
# [8] = read-out: JUN Transcription Factor, JUN (gene 3725); assay: LTEA_HepaRG_JUN: Life Technologies and Expression Analysis (LTEA) Assay for JUN Transcription Factor using HepaRG (AID 2283513)
# Method in brief: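 Read-out is JUN transcript level by TaqMan qRT-PCR, normalized to ACTB, GAPDH and POLR2A, after 48 h chemical treatment of HepaRG cells. Concentration-response spanned eight half-log points up to 100 uM in 0.5% DMSO.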
# [9] = read-out: Interleukin 6 Receptor (IL6R), IL6R (gene 3570); assay: LTEA_HepaRG_IL6R: Life Technologies and Expression Analysis (LTEA) Assay for Interleukin 6 Receptor (IL6R) using HepaRG (AID 2283510);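 note: differentiated human HepaRG liver cells in serum-free induction medium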
# Method in brief: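 Cells were thawed, plated and cultured 48 h, then medium was changed to serum-free induction medium. Chemicals were added in duplicate (100 uM top, half-log steps, 0.5% DMSO) for 48 h. Lysates were analyzed by qRT-PCR for IL6R expression.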
structure (smiles),measurement,setting,value
CSc1nc(NC(C)C)nc(NC(C)C)n1,AC50,[1],50 µM (active)
same,outcome,HGF (gene 3082),inactive
same,AC50,[2],20.7 µM (active)
same,outcome,[3],inactive
same,outcome,[4],inactive
same,outcome,[5],inactive
same,outcome,[6],inactive
same,outcome,[7],inactive
O=[N+]([O-])c1cc(C(F)(F)F)c(Cl)c([N+](=O)[O-])c1Nc1ncc(C(F)(F)F)cc1Cl,AC50,[1],36.5 µM (active)
same,outcome,HGF (gene 3082),inactive
same,AC50,[2],79.4 µM (active)
same,outcome,[3],inactive
same,AC50,[4],42.6 µM (active)
same,AC50,[5],73.9 µM (active)
same,outcome,[6],inactive
same,AC50,[7],26.2 µM (active)
CSC1=N[C@@](C)(c2ccccc2)C(=O)N1Nc1ccccc1,AC50,[1],35.3 µM (active)
same,outcome,HGF (gene 3082),inactive
same,AC50,[2],27.6 µM (active)
same,AC50,[3],34 µM (active)
same,AC50,[4],31.6 µM (active)
same,AC50,[5],33.3 µM (active)
same,outcome,[6],inactive
same,AC50,[7],18.7 µM (active)
same,outcome,[8],inactive
CCOC(=O)COc1cc(-c2nn(C)c(OC(F)F)c2Cl)c(F)cc1Cl,outcome,[1],inactive
same,outcome,HGF (gene 3082),inactive
same,outcome,[2],inactive
same,outcome,[3],inactive
same,outcome,[4],inactive
same,outcome,[5],inactive
same,outcome,[6],inactive
same,outcome,[7],inactive
CC[C@H](C)[C@H]1O[C@]2(C=C[C@@H]1C)C[C@@H]1C[C@@H](C/C=C(\C)[C@@H](O[C@H]3C[C@H](OC)[C@@H](O[C@H]4C[C@H](OC)[C@@H](NC)[C@H](C)O4)[C@H](C)O3)[C@@H](C)/C=C/C=C3\CO[C@@H]4[C@H](O)C(C)=C[C@@H](C(=O)O1)[C@]34O)O2,AC50,[1],12.5 µM (active)
same,outcome,HGF (gene 3082),inactive
same,AC50,[2],27.7 µM (active)
same,AC50,[3],28.9 µM (active)
same,AC50,[4],14.6 µM (active)
same,AC50,[5],21.3 µM (active)
same,AC50,[6],22.5 µM (active)
same,outcome,[7],inactive
same,AC50,[8],26.5 µM (active)
CCC(=O)Nc1ccc(Cl)c(Cl)c1,outcome,[1],inactive
same,outcome,HGF (gene 3082),inactive
same,outcome,[2],inactive
same,outcome,[3],inactive
same,AC50,[4],50 µM (active)
same,outcome,[5],inactive
same,outcome,[6],inactive
same,AC50,[7],41.4 µM (active)
CC(Oc1cccc(Cl)c1)C(=O)O (centres undefined),outcome,[1],inactive
same,outcome,HGF (gene 3082),inactive
same,outcome,[3],inactive
same,outcome,[4],inactive
same,outcome,[5],inactive
same,outcome,[6],inactive
same,outcome,[7],inactive
same,outcome,[8],inactive
CCc1cccc(C)c1N(C(=O)CCl)C(C)COC (centres undefined),outcome,[1],inactive
same,outcome,HGF (gene 3082),inactive
same,AC50,[2],50 µM (active)
same,outcome,[3],inactive
same,outcome,[4],inactive
same,outcome,[5],inactive
same,outcome,[6],inactive
same,outcome,[7],inactive
same,outcome,[8],inactive
CCCOCC(=Nc1ccc(Cl)cc1C(F)(F)F)n1ccnc1,AC50,[1],53.2 µM (active)
same,outcome,HGF (gene 3082),inactive
same,AC50,[2],12.1 µM (active)
same,AC50,[3],88.2 µM (active)
same,AC50,[5],85.7 µM (active)
same,AC50,[9],66.4 µM (active)
same,outcome,[6],inactive
same,AC50,[7],12 µM (active)
COc1cc(OC)nc(Sc2cccc(Cl)c2C(=O)O)n1,outcome,[1],inactive
same,outcome,HGF (gene 3082),inactive
same,outcome,[2],inactive
same,outcome,[3],inactive
same,outcome,[4],inactive
same,outcome,[5],inactive
same,outcome,[6],inactive
same,outcome,[7],inactive
same,outcome,[8],inactive
CCCOc1nn(C(=O)NS(=O)(=O)c2ccccc2C(=O)OC)c(=O)n1C,outcome,[1],inactive
same,outcome,HGF (gene 3082),inactive
same,outcome,[2],inactive
same,outcome,[3],inactive
same,outcome,[4],inactive
same,outcome,[5],inactive
same,outcome,[6],inactive
same,outcome,[7],inactive
same,outcome,[8],inactive
CSc1nnc(C(C)(C)C)c(=O)n1N,outcome,[1],inactive
same,outcome,HGF (gene 3082),inactive
same,outcome,[2],inactive
same,outcome,[3],inactive
same,outcome,[4],inactive
same,outcome,[5],inactive
same,outcome,[6],inactive
same,outcome,[7],inactive
same,outcome,[8],inactive
CCCCSP(=O)(SCCCC)SCCCC,AC50,[1],50 µM (active)
same,outcome,HGF (gene 3082),inactive
same,AC50,[2],65.7 µM (active)
same,outcome,[3],inactive
same,AC50,[4],64.2 µM (active)
same,outcome,[5],inactive
same,outcome,[6],inactive
same,AC50,[7],1.7 µM (active)
CN1COCN(Cc2cnc(Cl)s2)C1=N[N+](=O)[O-],outcome,[1],inactive
same,outcome,HGF (gene 3082),inactive
same,outcome,[2],inactive
same,outcome,[3],inactive
same,outcome,[4],inactive
same,outcome,[5],inactive
same,outcome,[6],inactive
same,outcome,[7],inactive
same,outcome,[8],inactive
COc1cccc(C(=O)NN(C(=O)c2cc(C)cc(C)c2)C(C)(C)C)c1C,outcome,[1],inactive
same,outcome,HGF (gene 3082),inactive
same,AC50,[2],74.6 µM (active)
same,outcome,[3],inactive
same,outcome,[4],inactive
same,outcome,[5],inactive
same,outcome,[6],inactive
same,outcome,[7],inactive
same,outcome,[8],inactive
Cc1nn(-c2cc(NS(C)(=O)=O)c(Cl)cc2Cl)c(=O)n1C(F)F,outcome,[1],inactive
same,outcome,HGF (gene 3082),inactive
same,outcome,[3],inactive
same,outcome,[4],inactive
same,outcome,[5],inactive
same,outcome,[6],inactive
same,outcome,[7],inactive
same,outcome,[8],inactive
CCOP(=O)(NC(C)C)Oc1ccc(SC)c(C)c1 (centres undefined),AC50,[1],18.8 µM (active)
same,outcome,HGF (gene 3082),inactive
same,AC50,[2],50 µM (active)
same,outcome,[3],inactive
same,outcome,[4],inactive
same,outcome,[5],inactive
same,outcome,[6],inactive
same,outcome,[7],inactive
COP(=O)(OC)SCn1c(=O)oc2cc(Cl)cnc21,outcome,[1],inactive
same,AC50,HGF (gene 3082),65.9 µM (active)
same,outcome,[2],inactive
same,outcome,[3],inactive
same,outcome,[4],inactive
same,outcome,[5],inactive
same,outcome,[6],inactive
same,outcome,[7],inactive
CCOP(=O)(SC(C)CC)N1CCSC1=O (centres undefined),AC50,[1],21.3 µM (active)
same,AC50,[2],21 µM (active)
same,outcome,[3],inactive
same,outcome,[4],inactive
same,outcome,[5],inactive
same,outcome,[6],inactive
same,outcome,[7],inactive
